This is a sample that favours compounds with a hit; in the whole collection about 2.4% have one here.
Pol iota inh = DNA polymerase iota (human) inhibition; Pol iota fluorescent replication assay, 10 min; Q9UNA4; 390,000 compounds, 1% hits; Potency, µM (top dose mostly 115 µM), usual class: inhibitors
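Pol iota at 10 nM preincubated 15 min with compounds at room temperature; reaction started with fluorescent substrate, 50 nM final. Fluorescence read kinetically at 0 and 10 min; buffer-only wells as negative control.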
WRN inhibitor = WRN helicase (human) inhibition | Q14191 | WRN helicase unwinding, fluorescent forked duplex, kinetic | Potency, µM (highest dose often 114 µM), usual class: inhibitors | 360,000 compounds, 0.46% hits; further: nearly all actives have a fitted effect of over 55% in size
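WRN at 20 nM final was preincubated with compound for 15 min at room temperature; reaction started with 100 nM forked duplex oligonucleotide carrying fluorophore and quencher plus 2 mM ATP (final). Unwinding followed kinetically by red fluorescence (ex 525/em 598 nm).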
Pol kappa inh = DNA polymerase kappa (human) inhibition. purified Pol kappa, fluorescent DNA synthesis assay, 10 min. Potency, µM (top dose mostly 107 µM), most hits filed as inhibitors. 400,000 compounds, 0.53% hits. AID 588579
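Inhibition of 10 nM Pol kappa is measured by a fluorescent read-out at 0 and 10 min following addition of 50 nM substrate (final), with a 15-min room-temperature compound preincubation.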
FEN1 inh = human FEN1 inhibition | P39748 | Recombinant FEN1 flap cleavage, fluorescence, 15 min | Potency, µM (doses to about 114 µM), usual class: inhibitors | 390,000 compounds, 0.35% hits | AID 588795; further: nearly all actives have a fitted effect of over 65% in size
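With each library titrated from low to high concentration, compounds met 10 nM FEN1 for 15 min at room temperature before 50 nM substrate was added; readings at 0 and 15 min fed four-parameter Hill curve fits.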
POLH inh = DNA polymerase eta (human) inhibition; Q9Y253; recombinant Pol eta, fluorescent DNA replication assay; Potency, µM (highest dose often 114 µM), hits mostly inhibitors; 390,000 compounds, 1.2% hits; AID 588591
Target sequence (Q9Y253 whole entry, looked up): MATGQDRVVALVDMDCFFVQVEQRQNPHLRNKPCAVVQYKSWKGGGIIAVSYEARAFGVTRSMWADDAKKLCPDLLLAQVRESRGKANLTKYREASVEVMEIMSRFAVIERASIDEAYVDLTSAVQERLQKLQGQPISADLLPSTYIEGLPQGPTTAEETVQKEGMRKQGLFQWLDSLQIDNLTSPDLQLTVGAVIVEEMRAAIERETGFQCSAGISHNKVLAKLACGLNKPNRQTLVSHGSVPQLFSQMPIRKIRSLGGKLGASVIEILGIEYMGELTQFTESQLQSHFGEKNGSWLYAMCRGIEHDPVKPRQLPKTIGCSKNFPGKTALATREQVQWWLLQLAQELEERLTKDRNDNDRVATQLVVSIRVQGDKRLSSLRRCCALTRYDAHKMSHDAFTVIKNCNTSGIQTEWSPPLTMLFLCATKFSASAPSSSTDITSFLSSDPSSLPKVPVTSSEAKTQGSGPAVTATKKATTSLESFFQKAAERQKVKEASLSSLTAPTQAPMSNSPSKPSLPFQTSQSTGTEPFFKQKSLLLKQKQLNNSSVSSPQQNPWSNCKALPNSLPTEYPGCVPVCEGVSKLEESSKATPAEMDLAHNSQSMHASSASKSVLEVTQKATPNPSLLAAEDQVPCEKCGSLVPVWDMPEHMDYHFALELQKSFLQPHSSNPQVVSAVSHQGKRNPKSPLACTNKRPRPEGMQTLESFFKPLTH
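Fluorescent replication assay: 50 nM final substrate added after a 15 min room-temperature compound preincubation with 10 nM enzyme. Signal taken at 0 min and again at 10 min.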
POLB inh = inhibitors of human DNA polymerase beta | 340,000 compounds, 1.3% hits | Pol beta primer extension/strand displacement, fluorescence kinetic | P06746 | Potency, µM (top dose mostly 114 µM), hits mostly inhibitors
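Pol beta (10 nM) was preincubated with compound for 15 min at room temperature. The reaction was then started with 50 nM substrate and read immediately and after a further 10 min at room temperature.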
Each line names hits and unclear results; the compound was inactive in the other large screens; ! = not active in a repeat. The call rests on the fitted dose curve; in most records, active means well fitted curve in the direction sought with a large enough effect; inconclusive means small, poorly fitted or top-dose-only effect, or another doubt; inactive means no such curve, though single readings can be large; an effect the other way counts as inactive or inconclusive.

O=C(Cn1ncc2c3ccccc3n(Cc3cccc(Cl)c3)c2c1=O)NC1CCCCCC1	Pol iota inh inconclusive, POLH inh inconclusive, POLB inh 12.6µM (no result: WRN inhibitor)
CN1C(=O)c2ccccc2Sc2ccc(NC(=O)N3CCN(c4ccccc4F)CC3)cc21	Pol iota inh inconclusive (no result: WRN inhibitor)
CCOc1ccc(C(=O)Nc2ccc(-c3nc4cc(CC)ccc4o3)cc2)cc1	Pol iota inh 89µM (no result: WRN inhibitor)
Cc1ccc(NC(=O)C2CCCN(c3nnc(-n4c(C)ccc4C)s3)C2)c(C)c1 (configuration not stated)	none (no result: WRN inhibitor, POLH inh)
CCCc1ccc(O)c(N=Cc2cc(Br)cc(OCC)c2O)c1	Pol iota inh inconclusive, WRN inhibitor inconclusive, POLB inh 20µM
O=c1c2cc(N3CCOCC3)ccc2[nH]c(=S)n1Cc1ccco1	Pol iota inh 10µM, WRN inhibitor inconclusive, Pol kappa inh 79.4µM, FEN1 inh inconclusive, POLH inh 89.1µM, POLB inh inconclusive
O=C1C=C(NCc2ccc(Cl)cc2)CC(c2ccco2)C1 (configuration not stated)	Pol iota inh inconclusive, POLH inh inconclusive, POLB inh inconclusive
COC(=O)C1=C[C@@H](C(=O)OC)C2C3=C(C(=O)[C@@]2(C)NC(=O)c2ccccc2)[C@H](C)[C@@H]2C(=O)N(C)C(=O)[C@@H]2[C@@H]3C1 (some centres not stated)	Pol iota inh inconclusive (no result: WRN inhibitor, POLH inh, POLB inh)
Cc1cc(=O)oc2cc(OCC(=O)NCc3ccco3)ccc12	none
COc1cc(C(=O)/C=C/Nc2ccc(NC(C)=O)cc2)cc(OC)c1OC	POLB inh 71µM
COc1cc(/C=C/C(=O)OC[C@H]2O[C@H](OC3(CO)OC(CO)C(O)C3O)[C@H](O)[C@@H](O)[C@@H]2O)ccc1O (some centres not stated)	none (no result: POLB inh)
NCC(=O)N[C@@H](CCCN=C(N)N)C(=O)NCC(=O)N[C@@H](CC(=O)O)C(=O)N[C@@H](CO)C(=O)N1CCC[C@H]1C(=O)O	none (no result: Pol iota inh, WRN inhibitor, FEN1 inh, POLH inh, POLB inh)
O=C(Nc1ccc2nc(-c3cccs3)c(-c3cccs3)nc2c1)N1CCCC1	none (no result: WRN inhibitor, POLH inh, POLB inh)
CCOC(=O)c1cc(-c2ccc(N3CCOCC3)cc2)nn1-c1ccccc1	none
CC/C(C)=N/Nc1nc2c(c(=O)[nH]c(=O)n2C)n1CCc1ccccc1	none
Cc1ccc(CNc2ccc(N3CCOCC3)cc2)s1	Pol iota inh inconclusive
CCOC(=O)/C=C1/SCC(=O)N1CC(=O)c1ccc[nH]1	Pol iota inh 22.4µM, POLH inh inconclusive (no result: POLB inh)
N#CC(C#N)=C1C=CC=CN1/C(=C\c1ccco1)C(=O)c1ccc(Br)cc1	WRN inhibitor 56µM
C(=N\Nc1ccc2nncn2n1)/c1ccco1	none
COc1cc(OC)cc(C(=O)N[C@H](C(=O)OCC(=O)Nc2sccc2C#N)C(C)C)c1	Pol iota inh inconclusive, Pol kappa inh inconclusive, POLH inh 50.1µM, POLB inh inconclusive
COc1cccc(OCC(=O)NNC(=O)c2ccc(-c3ccccc3)cc2)c1	Pol iota inh inconclusive, POLB inh 79µM
O=S(=O)(Nc1ncnc2sc3c(c12)CCC3)c1ccc(Cl)s1	Pol iota inh inconclusive, POLH inh 35.5µM
COc1ccc(-c2c(C3C4C=CCCC4(C)C(=O)N3Cc3ccccc3)ccc3ccccc23)cc1 (configuration not stated)	none (no result: WRN inhibitor, POLH inh, POLB inh)
Nc1ncnc2c1nc(N1CCCCC1)n2[C@@H]1O[C@@H]2COP(=O)(O)O[C@H]2[C@H]1O	none (no result: Pol iota inh, WRN inhibitor, FEN1 inh, POLH inh, POLB inh)
O=C(c1cccc(C(=O)N2CCN(c3ncccn3)CC2)c1)N1CCN(c2ncccn2)CC1	none
CCn1c2ccccc2c2cc(NC(=O)c3ccc(=O)oc3)ccc21	Pol iota inh 50.1µM, Pol kappa inh inconclusive, POLH inh inconclusive, POLB inh inconclusive
Cc1ccc(O)c(C2=Nc3ccccc3N=C(c3cccc(F)c3)C2)c1	Pol iota inh 89µM, FEN1 inh inconclusive (no result: WRN inhibitor, POLH inh)
O=C(N/N=C/c1cccnc1)c1ccc(NC(=O)c2cccc(Cl)c2)cc1	Pol iota inh inconclusive, POLH inh inconclusive, POLB inh 8.9µM
CCOc1cc(N2CCOCC2)c(OCC)cc1NS(=O)(=O)c1ccc(Cl)s1	Pol iota inh 28.2µM
COc1ccc2c(c1)C(c1ccccc1OC)CC(=O)O2 (configuration not stated)	Pol kappa inh 39.8µM (no result: Pol iota inh, WRN inhibitor, FEN1 inh, POLH inh, POLB inh)
CCOc1ccc(CCNC(=O)CCCn2nc(C)c3sc4ccccc4c3c2=O)cc1OCC	Pol iota inh inconclusive (no result: WRN inhibitor)
CN(CC(=O)O)c1ccc(/C=C/c2ccnc3ccccc23)cc1	none (no result: WRN inhibitor, POLH inh, POLB inh)
CCC(CC)c1nnc(NC(=O)Cc2cccs2)s1	POLH inh 79.4µM, POLB inh inconclusive
CC(=O)c1cccc(NC(=O)Cn2c(=O)oc3cc(S(=O)(=O)N4CCCC4)ccc32)c1	Pol iota inh inconclusive, POLB inh 32µM!
COc1cc(/C=N/NC(=O)Cc2nnc(NC(=O)c3ccccc3)s2)ccc1O	POLB inh inconclusive
Cc1ccnc(N/C=C(\C#N)c2nc(-c3cccc(Br)c3)cs2)c1	Pol iota inh inconclusive, FEN1 inh inconclusive, POLB inh 35.5µM
COc1cccc(CNC(=O)CCc2c(C)c3cc4c(C)coc4c(C)c3oc2=O)c1	Pol iota inh inconclusive, POLH inh inconclusive, POLB inh 25.1µM (no result: WRN inhibitor)
C=CCn1c(SCC(=O)NCCOC)nc2scc(-c3ccco3)c2c1=O	Pol iota inh inconclusive, WRN inhibitor inconclusive, Pol kappa inh inconclusive, POLH inh 18µM, POLB inh inconclusive
CC(/C=C/c1ccco1)=N\NC(=O)c1cc(C)[nH]n1	Pol iota inh 17.8µM, WRN inhibitor inconclusive, Pol kappa inh inconclusive, POLH inh 79.4µM, POLB inh 20µM
CC1(C)CCC[C@@](C)([C@H]2CC[C@]3(C)[C@@H]2[C@H](O)C[C@@H]2[C@@]4(C)CC[C@H](O)C(C)(C)[C@@H]4CC[C@]23C)O1	none (no result: Pol iota inh, WRN inhibitor, FEN1 inh, POLH inh, POLB inh)
COc1ccc(OC)c(CNC(=O)c2cc3ccc4cccnc4c3[nH]2)c1	none (no result: WRN inhibitor)
COc1ccc([C@H]2CC(=O)C=C(c3ccc(SC)cc3)C2)cc1	Pol iota inh 89µM (no result: POLB inh)
CCN=C1S/C(=C\c2ccc(O)c(OCC)c2)C(=O)N1CC	none
COc1cc2c(NC3CCN(C)CC3)nc(N3CCCN(C)CC3)nc2cc1OCc1ccccc1	FEN1 inh 22µM (no result: WRN inhibitor, POLH inh, POLB inh)
COc1ccc(/C=N/NC(=O)c2cccnc2)cc1COc1ccc([N+](=O)[O-])c(C)c1	none
CCOC(=O)/C=C1\SCC(=O)N1CC(O)CN1C(=O)CS/C1=C\C(=O)OCC	none
O=C(O)c1cc2c(o1)CCC/C2=N\O	POLB inh 89.1µM
CC(=O)Nc1cccc(NC(=S)Nc2cccc(Cl)c2C)c1	Pol iota inh inconclusive
Cc1ccc(CCNC(=O)c2cc3n(n2)CCCN(Cc2ccc(C)cc2)C3=O)cc1	none (no result: WRN inhibitor)
O=C(O)CN1C(=O)c2ccc(Oc3cccc4c3C(=O)N(CC(=O)O)C4=O)cc2C1=O	POLH inh 79.4µM
COc1ccc(CCC(=O)NCc2ccco2)cc1	WRN inhibitor inconclusive, Pol kappa inh inconclusive, POLH inh 20µM, POLB inh 40µM
Cc1cc(C)nc(SCC(=O)c2ccc(C)c(C)c2)n1	none
O=Cc1ccnc2ccccc12	none (no result: WRN inhibitor, POLH inh, POLB inh)
Cc1cc(C(F)(F)F)c2c(n1)sc1c(O)cc(=O)[nH]c12	Pol iota inh 3.2µM, Pol kappa inh 71µM
COC(=O)C1=C(SC)N(c2ccccc2)C(c2ccccc2)CC1=O (configuration not stated)	WRN inhibitor inconclusive, Pol kappa inh 89µM
Cc1ccc2c(c1)N(CCCC(=O)NCc1cccc(F)c1)C(=O)CO2	Pol iota inh inconclusive, Pol kappa inh inconclusive (no result: WRN inhibitor, POLH inh)
